These results are taken from ChEMBL document CHEMBL1157539, “Thousands of chemical starting points for antimalarial lead identification” (Nature, 2010).

The Inhibition is the change of the read-out against control, counted positive when it falls. A higher Inhibition goes with strong suppression.

This test deals with Plasmodium falciparum. The experiment in a line: GSK_TCMDC: Inhibition of Plasmodium falciparum Dd2 in whole red blood cells, using parasite LDH activity as an index of growth. Test compounds present at 2uM. Format: functional.
As to `COc1ccc(CNC2CCN(C)CC2)cc1-c1ccc(S(=O)(=O)NCc2ccccc2)c(F)c1.O=C(O)C(F)(F)F`, the Inhibition amounted to 97%. Compound `Cc1cc(Cl)ccc1OC(C)C(=O)N1CCc2ccccc21` (stereo not given) registered an Inhibition of 78%.

`CCOC(=O)c1cnc2c(OC)cc(OC)c(Cl)c2c1Nc1cccc(C)c1`: the Inhibition was determined as 20%. In turn, `Cc1ccc(NC(=S)NC2CCN(CCCCCNC(=O)/C=C/c3ccc(Cl)c(Cl)c3)CC2)cc1Cl` came in with an Inhibition of 56%. `CS(=O)(=O)CCNC(=O)c1ccc(-c2cc3c(Nc4ccc5c(cnn5Cc5ccccc5)c4)ncnc3cn2)o1.Cl` had an Inhibition of 46%. Turning to `CN(Cc1ccc(-c2ccc(C(F)(F)F)cc2)cc1)C(=O)Cn1c(CCc2cccc(F)c2F)cc(=O)c2ccc(OCC3CCCN3C)cc21.O=C(O)C(O)C(O)C(=O)O` (stereo not given), the Inhibition stood at 37%. The figure for `Cc1cc(C(=O)Nc2ccc3c(c2)CCN3C2CCN(Cc3ccc(F)cc3Cl)C2)no1` (stereo not given) is 96%; for `CN(C)CCOc1ccc(-n2c(-c3nonc3N)nc3cncc(-c4ccc(F)cc4)c32)cc1` it is 7%; for `COC(=O)Nc1cc(C(F)(F)F)ccc1N1CCCC(NS(=O)(=O)c2ccc(C(C)(C)C)cc2)C1` (stereo not given) it is 90%. On to `FC(F)(F)c1ccc2[nH]c(-c3cccc(-c4ccc(CNCCN5CCNCC5)cc4)c3)nc2c1.O=C(O)C(F)(F)F`, for which the Inhibition turned out to be 0%. The compound `COc1ccc(C(C)Nc2nc(N)c3cc(OC)c(OC)cc3n2)cc1.Cl` (stereo not given) displayed an Inhibition of 28%. For the compound `COc1ccc(CNCc2ccc(F)cc2)cc1-c1ccc(S(=O)(=O)NCCN2CCCC2)c(C)c1.O=C(O)C(F)(F)F`, the Inhibition came out at 56%. For `CC(C)Oc1ccccc1-c1csc(C(=O)NCC2CCN(Cc3ccc(C(C)(C)C)cc3)C2)c1.O=C(O)C(F)(F)F` (stereo not given), the Inhibition worked out at 45%. The figure for `Nc1nc(N)c2cc(NC(=O)c3ccc(Cl)c(Cl)c3)ccc2n1` is 83%; for `CN1CCCN(Cc2ccc(-c3ccc(NS(=O)(=O)c4cccc5cccnc45)cc3)cc2)CC1.O=C(O)C(F)(F)F` it is 85%; for `CC1CN(c2cccc3c2nc(-c2cncc(C#N)c2)n3CCNCc2ccccc2)CC(C)O1.O=C(O)C(F)(F)F` (stereo not given) it is 9%. The figure for `O=C(Nc1cccc(-c2nn3ncccc3c2-c2ccnc(Nc3cccc(-c4cnco4)c3)n2)c1)c1c(F)cccc1F` is 98%; for `CC1CCCCC1N(C)C1CCN(CCCNC(=O)C=Cc2ccc(Cl)cc2Cl)CC1` (stereo not given) it is 59%. Compound `O=C(Nc1ccc(-c2ccccc2)cc1)Nc1cccc(Cn2nc(Cl)c(N3CCCNCC3)cc2=O)c1.O=C(O)C(F)(F)F` displayed an Inhibition of 37%. Consider `CCCOc1ccc(C=C(CC(=O)O)c2nc3ccccc3s2)cc1OCC`, for which the Inhibition is 84%. Turning to `Cl.Fc1ccccc1COc1ccc(Nc2ncnc3ccc(-c4nnc(C(F)(F)F)o4)cc23)cc1Cl`, the Inhibition is 46%.

As to `C[C@H](NC(=O)[C@H](CCCCNC(=O)OC(C)(C)C)NC(=O)OC(C)(C)c1ccc(-c2ccccc2)cc1)C(=O)OCc1ccccc1`, the Inhibition was determined as 1%. In turn, `COc1ccc(C(=O)C2CCN(CCCCNC(=O)c3ccc(NC(=O)c4cc(Cl)cc(Cl)c4)cc3)CC2)cc1` yielded an Inhibition of 84%. As for `CCOc1c(Br)cc(Cl)cc1CNCCCNc1nc2ccccc2[nH]1.Cl`, the Inhibition was 3%. `COc1ccc2nccc([C@@H](O)CN3CCC(NCc4nc5cc(F)cc(F)c5[nH]4)CC3)c2c1.O=C(O)C(=O)O` registered an Inhibition of 64%. The compound `CCc1ccc(NC(=O)c2ccc(CN3CCCN(Cc4cccc(C)c4)CC3)cc2)cc1.O=C(O)C(F)(F)F` returned an Inhibition of 0%. As to `Cc1cc(N)c2cc(NC(=O)c3ccc4ccccc4c3)ccc2n1.Cl`, the Inhibition stood at 99%. In turn, `O=C(CCc1c[nH]cn1)Nc1cccc(-c2ccc(-c3nc4ccccc4[nH]3)cc2)c1` showed an Inhibition of 60%. `CC(=O)O.CCC[C@@H]([C@@H](CC1CCCCC1)C(=O)N[C@H](C(=O)Nc1nccc(N)n1)C(C)(C)C)N(O)C=O` showed an Inhibition of 82%. Take `Cc1ccc(CN2CCN(Cc3cccc(NC(=O)c4ccc5ccccc5c4)c3)CC2)cc1C.O=C(O)C(F)(F)F`: the Inhibition is 23%. To `O=C(NC1CCN(Cc2ccccc2)CC1)c1cc(-c2ccncc2)nc2ccc(Cl)cc12` belongs 27%; to `CN(C)c1cccc(-c2cnc3ccc(NCc4cccc(Cl)c4)nn23)c1`, 98%.

For `Cc1cc(Nc2ccc(OCc3ccccc3Cl)cc2)c2cc(Cl)ccc2n1.Cl`, the Inhibition was determined as 58%. The compound `COc1cc2nc(C)nc(Nc3ccc(Cc4ccccc4)cc3)c2cc1OC.Cl` had an Inhibition of 99%. The figure for `CC(C)C(C(=O)Nc1ccc(S(=O)(=O)N(C)C)cc1)c1ccc(Cl)cc1` (stereo not given) is 98%.
